PubChem BioAssay AID1619 (SRMLSC, 2009)
Among all 220,000 compounds or so, about 830 (0.38%) were called active.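 How the source made its calls: active means compound inhibiting the enzyme by more than half at any dose during confirmatory dose-response retesting; inconclusive means strong single-dose inhibitors picked by rank but not retested; inactive means the rest.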 Only a sample is shown. Measured potencies and affinities stand elsewhere.

biological target: Leucine aminopeptidase (Plasmodium falciparum (isolate 3D7)) (UniProt Q8IL11); assay: P. falciparum M17LAP inhibitors, primary screen, biochemical, fluorogenic H-Leu-NHMec substrate, 1536-well (AID 1619); conditions: recombinant M17LAP, H-Leu-NHMec fluorogenic kinetic assay; at 30 µM; active compounds read high;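 further: plate controls were full reaction with DMSO carrier for no effect and no enzyme background for full effect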
Sequence (Q8IL11 whole entry, looked up): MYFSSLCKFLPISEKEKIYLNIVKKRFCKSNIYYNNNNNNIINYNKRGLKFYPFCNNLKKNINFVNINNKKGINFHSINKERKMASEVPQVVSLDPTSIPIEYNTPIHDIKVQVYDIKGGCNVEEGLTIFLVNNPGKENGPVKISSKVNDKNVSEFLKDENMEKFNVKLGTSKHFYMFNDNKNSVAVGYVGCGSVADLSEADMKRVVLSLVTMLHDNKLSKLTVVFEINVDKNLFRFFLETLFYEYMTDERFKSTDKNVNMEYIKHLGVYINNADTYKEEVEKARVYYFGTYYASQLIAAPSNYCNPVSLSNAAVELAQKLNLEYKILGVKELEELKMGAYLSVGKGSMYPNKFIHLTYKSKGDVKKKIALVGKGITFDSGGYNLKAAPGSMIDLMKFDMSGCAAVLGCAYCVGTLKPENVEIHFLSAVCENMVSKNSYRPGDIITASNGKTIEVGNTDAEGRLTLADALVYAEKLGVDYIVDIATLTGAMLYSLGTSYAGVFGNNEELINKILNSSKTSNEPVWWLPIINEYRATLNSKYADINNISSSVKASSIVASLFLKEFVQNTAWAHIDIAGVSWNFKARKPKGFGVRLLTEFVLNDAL

inhibition, inactive:
O=C1Nc2ccccc2S/C1=C/c1cccs1 4.97%
CCCCCCOc1cccc(N)c1 -6.2%
COc1ccc(S(=O)(=O)N(CC(=O)N/N=C/c2cccs2)c2cc(C)cc(C)c2)cc1OC -9.62%
Cc1ccc(O)c(CNn2cnnc2)c1 -3.08%
C/C(=N\O)c1oc2ccc3c(C)cc(=O)oc3c2c1C 2.81%
COc1nc(N(CC(N)=O)S(=O)(=O)c2ccccc2)nc(C)c1Cl -8.61%
Cc1ccc(-n2nnnc2CN2CCCCC2)cc1 -0.54%
COC(=O)c1scc(C)c1N/N=C(\C)c1cc(F)c(Cl)cc1F -1.99%
Cn1ncc(Cl)c1C(=O)N/N=C/c1cc2c(cc1[N+](=O)[O-])OCO2 10.6%
CCCc1ncc(C(O)c2ccc(OC)cc2)n1C (centres undefined) -6.37%
Cc1ccc(Oc2ccc(NC(=O)CSc3n[nH]c(N)n3)cc2)cc1 -7.16%
Cc1ccc(NC(=O)CN(C)C(=O)CSc2nc3ccccc3o2)cc1 3.63%
Cc1ccc(CNC(=O)CSc2n[nH]c(N)n2)cc1 16.9%
Cc1ccc(NC(=O)CN(C)C(=O)CSc2nc(C)cs2)cc1 -4.97%
CCn1ncc(/C=N\NC(=O)c2ccc3c(c2)c(C)c(C)n3Cc2ccccc2)c1C 8%
Cc1c(C(=O)N2CCN(Cc3ccc4c(c3)OCO4)CC2)cccc1[N+](=O)[O-] 11.8%
COc1ccc(Nc2nc(C(=O)N3CCc4cc(OC)c(OC)cc4C3)cs2)cc1 -3.32%
COc1ccc(NC(=O)COC(=O)c2ccco2)c([N+](=O)[O-])c1 -7.81%
CN(Cc1cnccn1)C(=O)CC1C(=O)NCCN1Cc1c(F)cccc1Cl (centres undefined) 4.09%
CCCCc1ccc(NC(=O)C(C)CC)cc1 (centres undefined) 4.63%
CCCCc1ccc(NC(=O)N[C@@H](CC(C)C)C(=O)O)cc1 -4.28%
CCc1ccc(C(=O)NC(C(=O)O)C(C)C)cc1 (centres undefined) 56.2%
CCCCc1ccc(NC(=O)N[C@@H](C)C(=O)O)cc1 -2.39%
CCCCCOc1ccc(C(=O)NC(C(=O)O)C(C)C)cc1 (centres undefined) 46.7%
CCc1ccc(NC(=O)N[C@H](C(=O)O)C(C)CC)cc1 (some centres undefined) -1.8%
CC(C)(C)NC(=O)CN(Cc1ccc(F)cc1)C(=O)Cn1nnc(-c2ccc(F)cc2)n1 2.63%
Cc1cccc(OCCCOc2cccc3cccnc23)c1C -0.78%
C[C@@H](C(=O)N1CCN(C(=O)OC(C)(C)C)CC1)n1cc(CCC(=O)O)nn1 3.71%
Cc1ccc(SCCn2nc(C(=O)O)c3ccccc3c2=O)cc1 11.2%
Cc1cccc(NS(=O)(=O)c2ccc3c(c2)NC(=O)CC(=O)N3)c1 0.82%
CCOc1ccccc1NC(=O)c1c(NC(=O)CCC(=O)O)sc2c1CCCCC2 3.19%
Cc1ccccc1C(=O)Nc1sc2c(c1C(=O)O)CCC2 25.7%
COc1ccc(NC(=O)c2c(NC(=O)CCC(=O)O)sc3c2CCCCC3)cc1 46%
COc1ccccc1NC(=O)c1c(NC(=O)CCC(=O)O)sc2c1CCCCC2 12%
O=C(Nc1sc2c(c1C(=O)O)CCCCC2)c1ccccc1 54.2%
CCOC(=O)c1ccc(NC(=O)c2c(NC(=O)CCC(=O)O)sc3c2CCCCC3)cc1 4.02%
O=C(NCCC(c1ccccc1)c1ccccc1)c1cnccn1 -1.23%
COc1ccc(C)cc1NC(=O)C(OC(=O)CNC(=O)c1ccc(Br)cc1)c1ccccc1 (centres undefined) -14.5%
CN(C)S(=O)(=O)c1ccc(NC(=O)Cn2ccsc2=N)cc1 0.8%
c1ccc(-c2nc(NCC3CCCO3)c3oc4ccccc4c3n2)cc1 (centres undefined) -4.77%
Cc1noc(C)c1COc1ccc(C(=O)OCC(=O)Nc2ccc3c(c2)OCO3)cc1 4.59%
COc1ccc2[nH]c(C)c(CCNC(=S)Nc3ccc(F)cc3)c2c1 -5.1%
O=C(Cn1cc2c(n1)CCCC2)N1CCc2ccccc21 3.11%
COc1ccccc1N1CC(C)C(=O)NC1=S (centres undefined) 8%
Cc1onc(-c2ccccc2)c1C(=O)NC(=S)NNC(=O)c1ccc(O)cc1 14.3%
Cc1ccccc1C(=O)NNC(=S)NC(=O)c1cccnc1 80.7%
Cc1onc(-c2ccccc2)c1C(=O)NNC(=S)NC(=O)c1ccc(Br)cc1 44.1%
Cc1ccccc1C(=O)NCC(=O)NNC(=S)NC(=O)c1ccccc1C 63.2%
Cc1ccccc1C(=O)NC(=S)NCC(=O)c1ccccc1 0.75%
Cc1ccccc1C(=O)NNC(=S)NC(=O)c1ccc(Cl)cc1Cl 90.7%
Cc1ccc(NC(=O)CN(c2ccccc2)S(=O)(=O)N(C)C)cc1 -5.3%
CCOC(=O)c1cnc2c(C(F)(F)F)cccc2c1N1CCOCC1 6.02%
C/C(CC(=O)N(C(C)C)C(C)C)=N\NC(=O)COc1ccc(Cl)cc1Cl 7.13%
Cc1ccc(C(=O)Nc2ccc3cn[nH]c3c2)cc1S(=O)(=O)N1CCCCC1 4.67%
CCOC(=O)NC(=O)CSc1nnnn1-c1ccccc1 0.74%
OCC(O)C1OC(Nc2ccc(Cl)cc2)C(O)C1O (centres undefined) 2.43%
Cc1nn(S(=O)(=O)c2cccc([N+](=O)[O-])c2)c(C)c1Br 10.8%
Cc1ccc(NC(=O)COC(=O)Cn2c(C)csc2=O)cc1C 4.89%
Nc1n[nH]c(N)c1N=Nc1ccc(Cl)cc1Cl 47.6%
Cc1[nH]nc(N)c1N=Nc1ccc(Br)cc1 -1.99%
COC(=O)c1ccccc1N=Nc1c(N)n[nH]c1N 12.4%
Nc1nn(-c2ccccc2)c(N)c1N=Nc1ccccc1 -19.2%
Nc1n[nH]c(N)c1N=Nc1ccc2c(c1)OCO2 -3.08%
COc1ccc(N=Nc2c(N)n[nH]c2N)cc1 9.88%
Nc1n[nH]c(C2CC2)c1N=Nc1ccc(Cl)cc1 18.4%
Nc1nn(-c2ccccc2)c(N)c1N=Nc1cccc(F)c1 -3.61%
Cc1ccc(S(=O)(=O)N2CCOCC2)cc1NC(=O)CN1CCN(c2ccc(O)cc2)CC1 -10.2%
Cc1nn(Cc2c(Cl)cccc2Cl)c(C)c1NC(=O)CCCn1nc(C)c([N+](=O)[O-])c1C -7.34%
CCOc1ccc(NC(=S)NN2C(C)CCCC2C)cc1 (centres undefined) -3.03%
C[C@@H]1NC(=O)c2cc([N+](=O)[O-])cc(I)c2OCC[C@@H](C(N)=O)NC(=O)[C@H](CCCCN)NC1=O 21.6%
CCCCC(=O)NC(=S)Nc1cccc(NC(=O)c2ccccc2)c1 2.99%
O=C(NCc1ccc2c(c1)OCO2)C1CCC(CNc2c(N3CCCC3)c(=O)c2=O)CC1 (centres undefined) 9.79%
Cc1noc(C)c1CSCc1ccc(Cl)cc1 2.99%
COc1ccc(-c2nc(=S)n3ccsc3n2)cc1OC -2.9%
O=C(NCc1ccccc1)N1CCN(c2ccc(F)cc2)CC1 13.1%
O=C(c1ccc(S(=O)(=O)N2CCOCC2)cc1)N1CCOCC1 -9.29%
Cc1cc(C)cc(-n2c(SCC(=O)NCc3ccc4c(c3)OCO4)nc3ccccc3c2=O)c1 19.8%
O=C1CCCC/C1=C/Nc1ccc(S(=O)(=O)Nc2ncccn2)cc1 6.19%
Cc1cc(C)nc(NS(=O)(=O)c2ccc(Br)cc2)n1 15.3%
C=CCOC(=O)c1c(C)nc2cc3c(cc2c1C)OCO3 9.48%
Cc1ccc(C(=O)CC(C(=O)O)n2cnc([N+](=O)[O-])n2)cc1 (centres undefined) 11.1%
O=C(NCc1ccco1)C(=O)c1cn(CC(=O)N2CCCCC2)c2ccccc12 8.43%
O=C(c1ccco1)c1cn(CC(=O)N2CCCCC2)c2ccccc12 33.5%
CCN(CC)C(=O)Cn1cc(C(=O)C(=O)NCc2ccco2)c2ccccc21 25.3%
O=C(NCc1cccs1)C(=O)c1cn(CC(=O)N2CCCC2)c2ccccc12 24.7%
Cc1ccc(N=C(NO)c2nonc2N)c(C)c1 14.3%
O=C(Cn1c(=O)oc2ccccc21)NCCc1ccccc1Cl 1.7%
NC(=S)c1ncc(C(F)(F)F)cc1Cl -12.7%
CC(C)NC(=O)c1cnc(Sc2ncc(C(F)(F)F)cc2Cl)n1C 6.92%
O=C(c1cc[n+]([O-])cc1)N1CCc2c([nH]c3ccccc23)C1c1ccccc1Cl (centres undefined) 15.1%
O=C(c1nc(-c2ccccc2)n(-c2ccccc2)n1)N1CCN(S(=O)(=O)c2ccccc2)CC1 -12.4%
CCOc1ccc(C(=O)NCC(=O)OCc2cc(C(C)=O)ccc2OC)cc1 3.31%
CCC(C)C(NC(=O)c1ccccc1NC(=O)c1ccco1)C(=O)NNC(=O)c1ccncc1 (centres undefined) 3.96%
O=C(O)C12CC3CC(C1)CC(n1ncc(N4CCN(c5ccccc5)CC4)c(Cl)c1=O)(C3)C2 61.6%
Cc1cccc(Nc2cnn(C34CC5CC(CC(CC(=O)O)(C5)C3)C4)c(=O)c2Cl)c1 39.2%
CC(=O)c1ccc(Nc2cnn(C34CC5CC(CC(CC(=O)O)(C5)C3)C4)c(=O)c2Cl)cc1 46.4%
Cc1cc(C)cc(Nc2cnn(C34CC5CC(CC(CC(=O)O)(C5)C3)C4)c(=O)c2Cl)c1 45.8%
O=C(O)C12C[C@H]3C[C@@H](C1)CC(n1ncc(N4CCN(c5ccccc5)CC4)c(Cl)c1=O)(C3)C2 36.9%
CCc1ccc(Nc2cnn(C34CC5CC(CC(CC(=O)O)(C5)C3)C4)c(=O)c2Cl)cc1 53.3%
